Source: ChEMBL document CHEMBL3988442, “University of Dundee, Small-Polar-MMV Screening Library” (2021)
For some assays here: Measured potencies and affinities stand elsewhere.

How the values were obtained:
Design in all cases: scale not given: direction of the effect not stated beside the values
[1] = target: Protein translocase subunit SecA (Escherichia coli (strain K12)) (UniProt P10408); assay: Assay to Identify E. coli SecA ATPase Inhibitors; format: functional; conditions: 30 µM
[2] = target: T1, Ubiquitin-activating enzyme e1, putative (Leishmania donovani (strain BPK282A1)) (UniProt E9BSI1); assay: Leishmania donovani Ubiquitin Activating Enzyme (LdE1); format: functional; conditions: 30 µM
T1 sequence (whole entry): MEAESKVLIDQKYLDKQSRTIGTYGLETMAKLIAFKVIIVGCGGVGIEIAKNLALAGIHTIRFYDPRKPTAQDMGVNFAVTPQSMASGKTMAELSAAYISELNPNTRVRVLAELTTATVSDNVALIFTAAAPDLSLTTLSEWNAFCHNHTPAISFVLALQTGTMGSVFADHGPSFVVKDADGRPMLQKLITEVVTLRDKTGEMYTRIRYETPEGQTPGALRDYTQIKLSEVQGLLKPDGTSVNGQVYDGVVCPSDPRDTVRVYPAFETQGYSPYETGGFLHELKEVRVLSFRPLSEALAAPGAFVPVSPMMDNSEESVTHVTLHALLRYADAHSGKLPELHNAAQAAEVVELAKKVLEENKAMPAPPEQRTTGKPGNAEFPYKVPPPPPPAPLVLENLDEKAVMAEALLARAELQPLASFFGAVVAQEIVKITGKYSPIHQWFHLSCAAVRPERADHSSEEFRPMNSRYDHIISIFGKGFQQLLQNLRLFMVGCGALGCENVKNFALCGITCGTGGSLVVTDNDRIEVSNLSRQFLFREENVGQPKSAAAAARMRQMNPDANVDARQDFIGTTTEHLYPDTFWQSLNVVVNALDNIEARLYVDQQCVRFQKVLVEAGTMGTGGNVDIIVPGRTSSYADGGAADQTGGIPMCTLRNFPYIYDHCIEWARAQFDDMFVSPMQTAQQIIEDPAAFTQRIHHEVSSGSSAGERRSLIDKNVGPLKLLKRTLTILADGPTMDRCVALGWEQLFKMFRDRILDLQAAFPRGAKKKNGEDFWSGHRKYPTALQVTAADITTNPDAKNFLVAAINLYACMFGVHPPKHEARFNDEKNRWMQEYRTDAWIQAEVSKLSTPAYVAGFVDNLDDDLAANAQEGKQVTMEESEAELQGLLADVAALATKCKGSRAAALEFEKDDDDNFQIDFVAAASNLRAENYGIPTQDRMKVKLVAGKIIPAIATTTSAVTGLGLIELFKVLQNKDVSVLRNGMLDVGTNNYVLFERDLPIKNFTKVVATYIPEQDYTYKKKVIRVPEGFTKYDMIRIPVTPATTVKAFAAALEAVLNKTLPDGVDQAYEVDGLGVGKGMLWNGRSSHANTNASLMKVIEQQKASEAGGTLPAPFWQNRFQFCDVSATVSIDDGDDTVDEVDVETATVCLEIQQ

[3] = target: AMP-activated protein kinase, AMPK (Homo sapiens) (UniProt P54646+O43741+P54619+Q9UGJ0+Q9Y478+Q13131+Q9UGI9); assay: AMP-dependent Kinase enzyme assay. An in vitro enzyme assay that detects ADP turnover that is directly proportional to AMPK activity. This uses naive AMPK that is activated during the assay with MK-8722; format: functional; conditions: 30 µM
[4] = target: Sialic acid-binding Ig-like lectin 9 (Homo sapiens) (UniProt Q9Y336); assay: Hs-Siglec9 ALPHAscreen SOP 20170721; conditions: 10 µM
[5] = test system: Trypanosoma cruzi; assay: Trypanosoma cruzi phosphomannomutase and mannose-1-phosphate guanylyltransferase assay; format: functional; conditions: 10 µM
[6] = target: T2, Arginase-2, mitochondrial (Homo sapiens) (UniProt P78540); assay: in vitro enzyme assay to detect the production of urea directly proportional to the activity of Arginase II; format: functional; conditions: 33.3 µM; note: in the data most compounds retested in dose-response had high values
T2 sequence (whole entry): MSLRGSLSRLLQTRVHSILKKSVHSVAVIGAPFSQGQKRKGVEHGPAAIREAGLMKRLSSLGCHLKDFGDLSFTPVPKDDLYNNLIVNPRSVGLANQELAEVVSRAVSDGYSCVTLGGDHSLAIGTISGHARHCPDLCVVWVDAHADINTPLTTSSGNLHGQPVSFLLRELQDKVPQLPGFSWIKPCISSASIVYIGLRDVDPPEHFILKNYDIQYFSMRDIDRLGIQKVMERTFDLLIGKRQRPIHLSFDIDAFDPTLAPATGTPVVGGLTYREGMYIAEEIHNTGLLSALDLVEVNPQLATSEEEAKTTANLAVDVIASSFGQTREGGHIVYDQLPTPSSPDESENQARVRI

[7] = target: T3, Proteasome subunit beta (Trypanosoma cruzi) (UniProt O96673); assay: Trypanosoma cruzi proteasome chymotrypsin-like activity (TcProtChymo) assay.; note: in the data most compounds retested in dose-response had high values; format: functional; conditions: 9.37 µM
T3 sequence (whole entry): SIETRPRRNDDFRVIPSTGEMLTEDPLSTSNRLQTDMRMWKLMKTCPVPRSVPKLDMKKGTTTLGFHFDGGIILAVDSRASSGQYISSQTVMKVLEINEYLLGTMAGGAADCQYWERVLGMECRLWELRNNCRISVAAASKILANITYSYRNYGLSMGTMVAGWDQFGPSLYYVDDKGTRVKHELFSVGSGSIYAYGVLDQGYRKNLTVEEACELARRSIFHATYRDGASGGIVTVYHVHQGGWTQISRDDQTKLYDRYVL

[8] = organism: Homo sapiens; assay: To identify inhibition of the IFN signalling (Jak-Stat) pathway via expression of an eGFP reporter gene under the control of an IFN-stimulated response element (ISRE) containing MxA promoter.; format: functional; conditions: 30 µM
[9] = target: T4, Tyrosyl-tRNA synthetase, putative (Trypanosoma cruzi (strain CL Brener)) (UniProt Q4DSP6); assay: Trypanosoma cruzi tyrosyl tRNA synthetase (TcYRS) _High Tyrosine SOP; format: functional; conditions: 30 µM; note: in the data most compounds retested in dose-response had high values
T4 sequence (whole entry): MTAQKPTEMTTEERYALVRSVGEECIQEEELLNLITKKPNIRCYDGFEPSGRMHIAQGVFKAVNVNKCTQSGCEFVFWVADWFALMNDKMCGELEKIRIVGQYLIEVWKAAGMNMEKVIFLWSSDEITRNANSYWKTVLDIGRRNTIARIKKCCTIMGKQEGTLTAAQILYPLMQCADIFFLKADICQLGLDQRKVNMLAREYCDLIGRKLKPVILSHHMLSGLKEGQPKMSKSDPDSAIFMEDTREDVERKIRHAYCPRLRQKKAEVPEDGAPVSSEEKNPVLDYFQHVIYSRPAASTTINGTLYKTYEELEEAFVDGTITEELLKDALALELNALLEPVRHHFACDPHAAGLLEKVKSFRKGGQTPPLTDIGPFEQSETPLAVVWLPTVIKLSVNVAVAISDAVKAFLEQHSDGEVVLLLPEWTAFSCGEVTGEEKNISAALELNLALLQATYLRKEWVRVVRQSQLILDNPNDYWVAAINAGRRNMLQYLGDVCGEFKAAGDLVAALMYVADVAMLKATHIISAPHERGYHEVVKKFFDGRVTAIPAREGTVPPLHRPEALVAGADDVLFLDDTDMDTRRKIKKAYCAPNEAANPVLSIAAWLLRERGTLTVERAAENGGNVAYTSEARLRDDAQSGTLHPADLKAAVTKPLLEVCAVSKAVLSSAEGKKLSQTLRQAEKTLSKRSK

[10] = target: T4, Tyrosyl-tRNA synthetase, putative (Trypanosoma cruzi (strain CL Brener)); assay: Trypanosoma cruzi tyrosyl tRNA synthetase (TcYRS) SOP; format: functional; conditions: 30 µM
[11] = target: Chromo domain-containing protein 1 (Saccharomyces cerevisiae (strain ATCC 204508 / S288c) (Baker's yeast)) (UniProt P32657); assay: ScCHD-1 Enzyme Inhibition Assay; format: functional; conditions: 30 µM; note: in the data most compounds retested in dose-response had high values
Chain of Chromo domain-containing protein 1 (Saccharomyces cerevisiae (strain ATCC 204508 / S288c) (Baker's yeast)) (P32657 whole entry, the tested form may be a part): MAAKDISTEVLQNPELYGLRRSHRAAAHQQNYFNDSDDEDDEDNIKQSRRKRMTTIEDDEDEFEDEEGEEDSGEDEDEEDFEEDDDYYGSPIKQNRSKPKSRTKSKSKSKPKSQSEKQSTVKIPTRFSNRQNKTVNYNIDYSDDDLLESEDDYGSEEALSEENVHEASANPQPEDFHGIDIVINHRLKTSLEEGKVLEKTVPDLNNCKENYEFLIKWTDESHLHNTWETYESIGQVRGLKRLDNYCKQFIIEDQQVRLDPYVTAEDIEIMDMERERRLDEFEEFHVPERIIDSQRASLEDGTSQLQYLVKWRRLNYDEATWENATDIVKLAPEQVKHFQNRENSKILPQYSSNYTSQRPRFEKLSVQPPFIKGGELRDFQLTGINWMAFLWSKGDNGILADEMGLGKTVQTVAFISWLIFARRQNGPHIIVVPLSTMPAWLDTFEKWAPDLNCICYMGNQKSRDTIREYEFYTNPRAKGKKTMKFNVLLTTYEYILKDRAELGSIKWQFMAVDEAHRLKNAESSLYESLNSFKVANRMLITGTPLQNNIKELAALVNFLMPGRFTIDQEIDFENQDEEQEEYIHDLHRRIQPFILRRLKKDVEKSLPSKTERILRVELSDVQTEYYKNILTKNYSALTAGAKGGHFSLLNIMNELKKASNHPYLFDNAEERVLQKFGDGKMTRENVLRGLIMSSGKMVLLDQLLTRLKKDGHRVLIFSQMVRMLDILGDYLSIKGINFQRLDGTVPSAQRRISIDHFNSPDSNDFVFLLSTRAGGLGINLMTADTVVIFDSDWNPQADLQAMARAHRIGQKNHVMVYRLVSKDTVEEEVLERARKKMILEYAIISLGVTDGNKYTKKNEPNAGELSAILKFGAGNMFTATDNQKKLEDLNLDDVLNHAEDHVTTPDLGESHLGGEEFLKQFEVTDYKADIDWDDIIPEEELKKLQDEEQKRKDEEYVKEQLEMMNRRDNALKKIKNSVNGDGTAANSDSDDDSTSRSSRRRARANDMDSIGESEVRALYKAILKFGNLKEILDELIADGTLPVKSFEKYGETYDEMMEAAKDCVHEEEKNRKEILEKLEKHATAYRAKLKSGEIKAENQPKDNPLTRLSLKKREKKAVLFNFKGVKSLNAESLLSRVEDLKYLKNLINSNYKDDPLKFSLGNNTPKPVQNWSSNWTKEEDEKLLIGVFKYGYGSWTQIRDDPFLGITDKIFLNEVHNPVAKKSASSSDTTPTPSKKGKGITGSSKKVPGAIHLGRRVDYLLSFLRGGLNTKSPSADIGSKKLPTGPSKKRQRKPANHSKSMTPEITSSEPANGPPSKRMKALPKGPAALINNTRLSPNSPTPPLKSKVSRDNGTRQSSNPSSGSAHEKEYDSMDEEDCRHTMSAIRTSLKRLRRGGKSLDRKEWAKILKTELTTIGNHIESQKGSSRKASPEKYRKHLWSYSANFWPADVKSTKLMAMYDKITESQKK

Chain of Sialic acid-binding Ig-like lectin 9 (Homo sapiens) (Q9Y336 whole entry): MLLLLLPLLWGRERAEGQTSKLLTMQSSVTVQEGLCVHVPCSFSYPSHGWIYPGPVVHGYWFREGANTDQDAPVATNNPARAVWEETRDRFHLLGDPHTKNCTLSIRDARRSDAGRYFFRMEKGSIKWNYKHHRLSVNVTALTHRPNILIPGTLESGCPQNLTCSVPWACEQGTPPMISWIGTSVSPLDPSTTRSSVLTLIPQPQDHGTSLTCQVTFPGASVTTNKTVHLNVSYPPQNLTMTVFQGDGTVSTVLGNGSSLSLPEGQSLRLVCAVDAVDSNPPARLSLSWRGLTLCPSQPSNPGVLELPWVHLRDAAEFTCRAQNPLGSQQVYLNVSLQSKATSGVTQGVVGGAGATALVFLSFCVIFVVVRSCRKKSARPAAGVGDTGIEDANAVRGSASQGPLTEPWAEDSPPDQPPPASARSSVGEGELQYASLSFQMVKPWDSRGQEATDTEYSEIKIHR
Chain of Protein translocase subunit SecA (Escherichia coli (strain K12)) (P10408 whole entry): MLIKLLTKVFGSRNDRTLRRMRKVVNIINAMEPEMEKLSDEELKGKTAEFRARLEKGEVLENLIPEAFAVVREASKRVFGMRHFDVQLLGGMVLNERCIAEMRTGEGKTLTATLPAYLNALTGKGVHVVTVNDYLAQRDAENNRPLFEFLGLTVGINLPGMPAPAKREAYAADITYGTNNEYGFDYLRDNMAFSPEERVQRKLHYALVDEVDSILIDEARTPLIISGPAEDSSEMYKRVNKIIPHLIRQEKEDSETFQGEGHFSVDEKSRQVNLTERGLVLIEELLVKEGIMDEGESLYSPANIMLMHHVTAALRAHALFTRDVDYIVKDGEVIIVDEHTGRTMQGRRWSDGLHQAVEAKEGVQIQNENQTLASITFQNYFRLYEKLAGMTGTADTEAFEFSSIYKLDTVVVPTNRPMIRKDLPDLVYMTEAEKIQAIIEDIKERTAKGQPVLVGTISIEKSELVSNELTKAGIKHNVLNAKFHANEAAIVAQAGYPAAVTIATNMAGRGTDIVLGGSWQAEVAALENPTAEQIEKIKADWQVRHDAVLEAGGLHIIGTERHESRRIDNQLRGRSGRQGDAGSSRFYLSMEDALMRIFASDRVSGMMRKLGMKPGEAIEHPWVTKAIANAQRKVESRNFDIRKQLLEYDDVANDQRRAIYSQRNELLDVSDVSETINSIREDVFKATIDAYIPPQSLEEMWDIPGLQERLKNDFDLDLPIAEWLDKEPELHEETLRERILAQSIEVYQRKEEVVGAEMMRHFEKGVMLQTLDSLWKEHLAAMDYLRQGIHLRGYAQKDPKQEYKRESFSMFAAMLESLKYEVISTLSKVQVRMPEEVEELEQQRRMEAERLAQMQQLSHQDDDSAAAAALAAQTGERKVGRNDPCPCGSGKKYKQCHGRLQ

Row | Compound | Percent Effect [1] [%] | Percent Effect [2] [%] | Percent Effect [3] [%] | Percent Effect [4] [%] | Percent Effect [5] [%] | Percent Effect [6] [%] | Percent Effect [7] [%] | Percent Effect [8] [%] | Percent Effect [9] [%] | Percent Effect [10] [%] | Percent Effect [11] [%]
1 | CCn1nc(C)c(CNC(=O)c2cn(CCC3CCCCN3)nn2)c1C (stereo unspecified) | -5.31 | 2.67 | 0.29 | 4.73 | 1.27 | 5.21 | 9.77 | -25.2 | 7.1 | 16.1 | -5.55
2 | COc1ccc(CC(=O)N(C)Cc2nnc3ccccn23)cc1 | -4.71 | 26 | 2.72 | -2.77 | 3.62 | -6.53 | 17.1 | 12.6 | 8.57 | 25.9 | 77.9
3 | CO[C@@H]1CC[C@H]2[C@H]1OCCN2C(=O)C1=CCCC1 | -3.13 | 10.4 | -1.31 | -0.155 | -4.83 | 16.1 | 7.49 | -1.44 | -2.12 | 14.1 | -6.88
4 | CC(C)c1ncc2c(n1)CN(Cc1nc(Cc3ccccc3)no1)CC2 | -3.61 | 10.8 | -1.07 | 3.74 | 2.69 | -2.77 | -5.92 | 10.2 | 17.8 | 23.2 | 0.435
5 | Cc1cc(C)n(CCCNC(=O)C(C)NC(=O)c2ccccc2Cl)n1 (stereo unspecified) | -2.06 | 5.26 | 4.16 | -4.01 | -2.63 | 0 | 6.81 | -13.1 | 5.32 | 10.4 | -5.43
6 | CNC(=O)c1nc2c(s1)CCN(C(=O)Cc1ccc(OC)cc1)CC2 | -7.69 | 5.41 | 1.22 | -1.04 | -1.07 | -1.59 | 0.369 | 8.46 | 4.32 | 0 | 1.61
7 | COCCC1(CO)CCCN(Cc2ccc(F)c(C)c2)C1 (stereo unspecified) | -3.62 | 0 | -3.75 | -6.12 | -0.88 | -1.24 | 2.15 | -4.5 | 3.23 | 1.24 | 2.9
8 | CCNC(c1cccnc1)c1cc(C)cc(C)c1 (stereo unspecified) | -3.46 | -3.8 | 4.33 | -1.27 | 2.15 | -4.52 | 5.83 | -28.2 | 0 | 5.06 | 2.53
9 | CCOCC(O)CN1CCN(C(=O)CC(C)C)CC1 (stereo unspecified) | -3.57 | 16.2 | -2.25 | 3.53 | -4.62 | 0.401 | 7.39 | 12.1 | 2.46 | 11.1 | -7.14
10 | CCOc1ncccc1CNC(=O)N1CCCC1c1ccncc1 (stereo unspecified) | -1.89 | 5.33 | -2.16 | 2.11 | -7.3 | 4.17 | 8.37 | 12.2 | 4.92 | 13.6 | -7.62
11 | CNc1cccc(C2CCCN(C(=O)c3ccncc3)C2)n1 (stereo unspecified) | -4.49 | 6.76 | 12.2 | 0.305 | 4.74 | -0.232 | 8.27 | -2.26 | 6.45 | 11.7 | -14.3
12 | O=C(CCc1ccccn1)N1CCc2cc(Cl)cc(Cl)c2C1 | -0.0645 | 7.79 | 5.1 | 1.57 | -9.34 | -17.9 | 15 | 47.7 | -1.07 | -3.7 | -2.98
13 | Cc1nc(C2CCCN(C(=O)c3cnn(C(C)(C)C)c3)C2)no1 (stereo unspecified) | -11.7 | 16.5 | -6.15 | -0.567 | 4.82 | -1.07 | 2.74 | -0.962 | 4.17 | 12.7 | -34.2
14 | O=C(c1cccnc1N1CCOCC1)N1CCCC(n2ccnc2)C1 (stereo unspecified) | -1.05 | 18.4 | 3.79 | 3.27 | -3.76 | -1.53 | 9.36 | 0.0212 | 4.41 | 17.1 | -9.1
15 | Cn1cc(C[C@H]2[C@@H](O)CCN2C(=O)C2CC=CC2)cn1 | -1.02 | 7.79 | 8.48 | -3.96 | 0.69 | 12.3 | 17.8 | 26.4 | 1.06 | 14.1 | -9.76
16 | O=C(c1cccnc1)N1CCc2ncnc(C3CCOC3)c2CC1 (stereo unspecified) | 0.619 | 10.7 | 5.98 | -10.8 | -5.71 | 3.5 | 10.8 | 2.86 | 4.25 | 11.5 | 3.31
